Measured values published in PubChem BioAssay (NCI).
Where “and” joins values, the source holds several entries; their conditions need not be identical. Equal values may be shown once. This is part of a sample that, as a whole, favours compounds with a hit. Of some 79,000 tested, about 15% had one in any assay. Some compounds were tested as several samples or in several runs, with calls that do not always agree. Calls of active or inactive are those of the source. Rule as the data show it: active = growth inhibition above about 70%; inactive = the rest.

What was measured:
[1] = NCI Yeast Anticancer Drug Screen. Data for the rad52 strain (AID 147);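 also: 0% = growth of vehicle-treated control cultures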; conditions: S. cerevisiae rad52 mutant growth inhibition, stronger effect = higher value
Method in brief: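 Genetically altered yeast (DNA damage repair defect) treated with compound; inhibition calculated relative to vehicle.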

[2] = NCI Yeast Anticancer Drug Screen. Data for the rad50EPP+ strain (AID 151);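 also: 0% = growth of vehicle-treated control cultures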; conditions: S. cerevisiae rad50 mutant strain, stronger effect = higher value
Method in brief: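 Strain rad50EPP+; compound exposure; % growth inhibition vs vehicle.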

[3] = NCI Yeast Anticancer Drug Screen. Data for the mgt1 strain (AID 153); conditions: S. cerevisiae mgt1 mutant growth inhibition, stronger effect = higher value
Method in brief: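 Read-out: yeast growth inhibition vs vehicle control. Strain mgt1, drawn from a panel altered in DNA damage repair or cell cycle control.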

[4] = NCI Yeast Anticancer Drug Screen. Data for the rad50 strain (AID 155);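 also: 0% = growth of vehicle-only cultures of the same strain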; conditions: S. cerevisiae rad50 strain growth inhibition, stronger effect = higher value
Method in brief: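 Cells are treated with compound, grown, and their growth is then scored against vehicle-only cultures of the same repair-deficient yeast strain.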

[5] = NCI Yeast Anticancer Drug Screen. Data for the mec2-1 strain (AID 157); conditions: S. cerevisiae mec2-1 strain, stronger effect = higher value
Method in brief: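 Cells of the genetically defined mec2-1 yeast strain are incubated with test compound. Inhibition of growth is calculated against vehicle-treated controls.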

[6] = NCI Yeast Anticancer Drug Screen. Data for the rad14 strain (AID 159);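 also: 0% = growth of vehicle-treated control cultures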; conditions: S. cerevisiae rad14 strain growth inhibition, stronger effect = higher value
Method in brief: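 Readout: yeast growth inhibition, referenced to vehicle-only cultures. Strain bears a defined alteration in DNA damage repair.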

[7] = NCI Yeast Anticancer Drug Screen. Data for the sgs1 mgt1 strain (AID 161);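 also: 0% = growth of cultures given vehicle only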; conditions: S. cerevisiae sgs1 mgt1 strain, stronger effect = higher value
Method in brief: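 Read-out: growth inhibition vs vehicle controls. Cells: mutant yeast strain deficient in DNA damage repair.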

[8] = NCI Yeast Anticancer Drug Screen. Data for the CLN2oe strain (AID 163);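 also: 0% = growth of vehicle-only control cultures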; conditions: S. cerevisiae CLN2oe strain, stronger effect = higher value
Method in brief: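 Strain altered in cell-cycle control, incubated with compound; growth compared to solvent-treated controls.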

[9] = NCI Yeast Anticancer Drug Screen. Data for the cln2 rad14 strain (AID 165);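 also: 0% = growth equal to vehicle treated cultures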; conditions: S. cerevisiae cln2 rad14 strain, stronger effect = higher value
Method in brief: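 The screen exposed genetically defined yeast (cln2 rad14) to test compounds and scored growth inhibition relative to vehicle-treated controls.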

[10] = NCI Yeast Anticancer Drug Screen. Data for the bub3 strain (AID 167); conditions: S. cerevisiae bub3 mutant strain, stronger effect = higher value
Method in brief: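 Part of a panel of yeast mutants defective in DNA damage repair or cell cycle regulation. Each strain is grown with compound, and inhibition is calculated relative to solvent-treated cultures.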

[11] = NCI Yeast Anticancer Drug Screen. Data for the mlh1 strain (AID 171);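 also: 0% = growth of vehicle-treated control cultures of the same strain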; conditions: S. cerevisiae mlh1 strain growth inhibition, stronger effect = higher value
Method in brief: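 Yeast screen: mutant strain plus compound, growth scored against vehicle control wells.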

[12] = NCI Yeast Anticancer Drug Screen. Data for the sgs1 strain (AID 173);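 also: 0% = growth of vehicle-only control cultures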; conditions: S. cerevisiae sgs1 mutant, stronger effect = higher value
Method in brief: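 Inhibition of yeast growth served as the measure. The mutant strain was treated with each compound, and growth was normalised to cultures receiving vehicle alone.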

[13] = NCI Yeast Anticancer Drug Screen. Data for the mlh1 rad18 strain (AID 175); conditions: S. cerevisiae mlh1 rad18 strain growth inhibition, stronger effect = higher value
Method in brief: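 Compound-treated yeast growth, normalised to vehicle controls. Strain bears defined DNA repair mutations.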

[14] = NCI Yeast Anticancer Drug Screen. Data for the rad18 strain (AID 177); conditions: S. cerevisiae rad18 mutant growth inhibition, stronger effect = higher value
Method in brief: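 Inhibition values reflect reduced yeast growth compared with vehicle-treated controls, using a strain engineered with a DNA damage repair defect.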

[15] = NCI Yeast Anticancer Drug Screen. Data for the wt1 strain (AID 149);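 also: 0% = growth of vehicle-treated wt1 cultures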; conditions: S. cerevisiae wt1 strain (SPY 50644) growth inhibition, stronger effect = higher value
Method in brief: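 The wt1 strain was treated with compounds, and growth was compared with vehicle-treated cultures to give inhibition.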

[16] = NCI Yeast Anticancer Drug Screen. Data for the wt2 strain (AID 169);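 also: 0% = growth of vehicle-treated yeast cultures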; conditions: S. cerevisiae wt2 strain growth inhibition, stronger effect = higher value
Method in brief: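 Steps: yeast strain treated with compound; growth recorded; inhibition calculated relative to cultures given vehicle alone.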

[17] = at 5.0 µM (retest, dose inferred, filed as 0.5)
[18] = at 50.0 µM (retest, dose inferred, filed as 5.0)

Measured: growth inhibition

Nc1ccn(C2OC(COP(=O)(O)O)C(O)C2O)c(=O)n1 (stereo not drawn)
87.4% (active) and 16.2% (inactive): [7]; at 50.0 µM
inactive: [1]; at 1.2 µM -1% | [1]; at 3.7 µM 0% | [1]; at 11.0 µM 3% | [1]; at 33.0 µM 5% | [1]; at 100.0 µM 6% | [2]; at 1.2 µM -5% | [2]; at 3.7 µM -2% | [2]; at 11.0 µM 8% | [2]; at 33.0 µM 37% | [3]; at 1.2 µM 2% | [3]; at 3.7 µM 4% | [3]; at 11.0 µM 2% | [3]; at 33.0 µM 3% | [3]; at 100.0 µM 14% | [4]; at 1.2 µM 0% | [4]; at 3.7 µM 9% | [4]; [17] 38% | [4]; at 11.0 µM 11% | [4]; at 33.0 µM 33% | [4]; [18] 42% | [4]; at 100.0 µM 52% | [5]; at 1.2 µM 0% | [5]; at 3.7 µM 5% | [5]; [17] 3% | [5]; at 11.0 µM 8% | [5]; at 33.0 µM 11% | [5]; [18] 19% | [5]; at 50.0 µM -9.35% and -12.8% | [5]; at 100.0 µM -3% | [6]; at 1.2 µM -1% | [6]; at 3.7 µM 6% | [6]; at 11.0 µM 4% | [6]; at 33.0 µM 5% | [6]; at 100.0 µM 7% | [7]; [17] 47% | [8]; at 1.2 µM -4% | [8]; at 3.7 µM -2% | [8]; at 11.0 µM -6% | [8]; at 33.0 µM -15% | [8]; at 100.0 µM -5% | [9]; [17] -4% | [9]; [18] -10% | [9]; at 50.0 µM -40.1% and -51.6% | [10]; at 1.2 µM -2% | [10]; at 3.7 µM -6% | [10]; [17] -5% | [10]; at 11.0 µM -5% | [10]; at 33.0 µM -12% | [10]; [18] -4% | [10]; at 50.0 µM -32.9% and 0.5% | [10]; at 100.0 µM -10% | [11]; at 1.2 µM 1% | [11]; at 3.7 µM 8% | [11]; at 11.0 µM 0% | [11]; at 33.0 µM 7% | [11]; at 100.0 µM 26% | [12]; at 1.2 µM 21% | [12]; at 3.7 µM 43% | [12]; at 11.0 µM 68% | [13]; [17] 13% | [13]; [18] -5% | [13]; at 50.0 µM 21.4% and -23.4% | [14]; at 1.2 µM -1% | [14]; at 3.7 µM -4% | [14]; at 11.0 µM -8% | [14]; at 33.0 µM -15% | [14]; at 100.0 µM -22%
active: [2]; at 100.0 µM 72% | [7]; [18] 75% | [12]; at 33.0 µM 82% | [12]; at 100.0 µM 86%
78.3% (active) and -3% (inactive): [4]; at 50.0 µM

Cc1nc(Nc2ccccc2[N+](=O)[O-])sc1C(=O)CC(=O)C(=O)Nc1c(C(C)C)cccc1C(C)C
inactive: [15]; at 1.2 µM 2% | [15]; at 3.7 µM 4% | [15]; at 11.0 µM 3% | [15]; at 33.0 µM 5% | [15]; at 100.0 µM 4% | [2]; at 1.2 µM 5% | [2]; at 3.7 µM 17% | [2]; at 11.0 µM 37% | [2]; at 33.0 µM 50% | [2]; at 100.0 µM 59% | [3]; at 1.2 µM -1% | [3]; at 3.7 µM 0% | [3]; at 11.0 µM 0% | [3]; at 33.0 µM -11% | [3]; at 100.0 µM -1% | [4]; at 1.2 µM -5% | [4]; at 3.7 µM -16% | [4]; [17] 10% | [4]; at 11.0 µM -17% | [4]; at 33.0 µM 2% | [4]; [18] 1% | [4]; at 50.0 µM -1.6% | [4]; at 100.0 µM 3% | [5]; at 1.2 µM 2% | [5]; at 3.7 µM 4% | [5]; [17] 3% | [5]; at 11.0 µM 3% | [5]; at 33.0 µM 6% | [5]; [18] 8% | [5]; at 50.0 µM 17.9% | [5]; at 100.0 µM 6% | [6]; at 1.2 µM 0% | [6]; at 3.7 µM -2% | [6]; at 11.0 µM 1% | [6]; at 33.0 µM 0% | [6]; at 100.0 µM 3% | [7]; [17] 7% | [7]; [18] 11% | [7]; at 50.0 µM 34% | [8]; at 1.2 µM 3% | [8]; at 3.7 µM 1% | [8]; at 11.0 µM 4% | [8]; at 33.0 µM 11% | [8]; at 100.0 µM 12% | [9]; [17] 35% | [9]; [18] 12% | [9]; at 50.0 µM 47.1% | [10]; at 1.2 µM 3% | [10]; at 3.7 µM 5% | [10]; [17] -3% | [10]; at 11.0 µM 7% | [10]; at 33.0 µM 12% | [10]; [18] 33% | [10]; at 50.0 µM 41.2% | [10]; at 100.0 µM 12% | [16]; at 1.2 µM -1% | [16]; at 3.7 µM 0% | [16]; at 11.0 µM 0% | [16]; at 33.0 µM 2% | [16]; at 100.0 µM 0%
